Results filed as inconclusive are left out. The source made the active and inactive calls. Unless noted, the call rests on the fitted dose curve; in most records, active means well fitted curve in the direction sought with a large enough effect; inconclusive means small, poorly fitted or top-dose-only effect, or another doubt; inactive means no such curve, though single readings can be large; an effect the other way counts as inactive or inconclusive.
Legend:
[1] = biological target: Glucocorticoid receptor (Homo sapiens) (UniProt P04150); assay: qHTS assay for small molecule agonists of glucocorticoid receptor signaling (AID 588532; active means well fitted curve in the direction sought with a large enough effect in the signal ratio, with a control signal flat; the % refers to the signal ratio;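 further: 100% = dexamethasone at 0.1 µM and 0% = DMSO only wells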); settings: HeLa MMTV-bla, beta-lactamase ratio, agonist, 18 h; stronger effect = higher value; percent of dexamethasone control, DMSO zero
Glucocorticoid receptor (Homo sapiens), sequence (P04150 whole entry, looked up): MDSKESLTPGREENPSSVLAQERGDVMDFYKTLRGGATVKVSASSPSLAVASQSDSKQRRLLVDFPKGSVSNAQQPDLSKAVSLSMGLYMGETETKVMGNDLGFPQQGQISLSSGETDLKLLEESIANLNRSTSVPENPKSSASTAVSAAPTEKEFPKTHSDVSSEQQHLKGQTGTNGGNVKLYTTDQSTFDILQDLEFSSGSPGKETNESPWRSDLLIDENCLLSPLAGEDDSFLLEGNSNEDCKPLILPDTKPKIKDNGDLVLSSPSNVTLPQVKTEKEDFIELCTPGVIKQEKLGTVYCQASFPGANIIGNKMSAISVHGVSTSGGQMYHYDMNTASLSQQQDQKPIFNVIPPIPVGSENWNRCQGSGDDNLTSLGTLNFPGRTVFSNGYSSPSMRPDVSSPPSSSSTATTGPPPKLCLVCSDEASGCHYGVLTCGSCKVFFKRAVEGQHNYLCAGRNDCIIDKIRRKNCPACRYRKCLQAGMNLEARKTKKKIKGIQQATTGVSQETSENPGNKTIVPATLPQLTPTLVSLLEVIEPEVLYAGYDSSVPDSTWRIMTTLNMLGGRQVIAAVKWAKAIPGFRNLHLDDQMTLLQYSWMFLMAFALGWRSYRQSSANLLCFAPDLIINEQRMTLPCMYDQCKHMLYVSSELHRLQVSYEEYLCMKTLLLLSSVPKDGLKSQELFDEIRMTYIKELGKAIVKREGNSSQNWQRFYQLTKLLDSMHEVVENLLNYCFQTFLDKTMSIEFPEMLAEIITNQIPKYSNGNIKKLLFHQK
Method in brief: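 Titration series, up to 92 uM, applied to GRE-bla HeLa cells for 18 h at 37 C. Detection by CCF4 FRET substrate after 2 h at RT.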

[2] = biological target: Glucocorticoid receptor (Homo sapiens) (UniProt P04150); assay: qHTS assay for small molecule antagonists of glucocorticoid receptor signaling (AID 588533; active means well fitted inhibition curve with a large enough effect in the signal ratio, with a control signal flat, not every such curve was filed as active; the % refers to the signal ratio;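 further: cells stimulated with 2 nM dexamethasone as agonist; on the % scale 0 is the no-effect control and ±100 the full control effect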); settings: HeLa MMTV-bla, GRE beta-lactamase ratio, antagonist mode, 18 h; series mostly up to 76.8 µM
Method in brief: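 Antagonist-mode qHTS: compound titrations added to GRE-bla HeLa cells, then dexamethasone 2 nM final; 18 h, 37 C. CCF4 FRET fluorescence normalized to dexamethasone and DMSO; IC50 from Hill fit.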

[3] = qHTS assay for small molecule antagonists of peroxisome proliferator-activated receptor delta signaling (AID 588535); settings: HEK293T PPARd-UAS-bla, beta-lactamase FRET ratio, 18 h; 460 nm channel;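 further: cells co-treated with a PPAR-delta agonist as stimulator during compound exposure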
Method in brief: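 GeneBLAzer PPAR-delta-UAS-bla HEK293T cells in medium with 2% charcoal/dextran FBS were preincubated 5 hrs at 37 C, then given compounds, incubated 18 hrs at 37 C, and read by CCF4 beta-lactamase fluorescence; IC50 from Hill fits.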

[4] = biological target: Vitamin D3 receptor (Homo sapiens) (UniProt P11473); assay: qHTS assay for small molecule antagonists of vitamin D receptor signaling (AID 588541; calls by dose curve;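 further: receptor activated by calcitriol during compound treatment; on the % scale 0 is the no-effect control and ±100 the full control effect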); settings: HEK293T VDR-UAS-bla, beta-lactamase ratio, antagonist mode; series mostly up to 76.7 µM
Vitamin D3 receptor (Homo sapiens), sequence (P11473 whole entry, looked up): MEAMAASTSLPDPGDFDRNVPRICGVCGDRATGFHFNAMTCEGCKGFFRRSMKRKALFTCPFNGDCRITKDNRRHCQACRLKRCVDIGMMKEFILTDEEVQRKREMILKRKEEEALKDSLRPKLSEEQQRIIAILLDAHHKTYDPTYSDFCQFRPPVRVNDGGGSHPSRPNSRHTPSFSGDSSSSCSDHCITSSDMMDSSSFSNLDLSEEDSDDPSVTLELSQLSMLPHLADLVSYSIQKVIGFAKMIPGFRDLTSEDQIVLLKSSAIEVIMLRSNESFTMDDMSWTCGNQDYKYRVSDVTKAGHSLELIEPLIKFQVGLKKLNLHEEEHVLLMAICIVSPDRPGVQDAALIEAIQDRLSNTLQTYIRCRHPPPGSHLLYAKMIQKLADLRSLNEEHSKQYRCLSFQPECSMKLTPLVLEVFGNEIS
Method in brief: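 VDR-UAS-bla HEK293T cells (2000/well, 2% charcoal-stripped FBS) were treated with titrated compounds plus 1-alpha,25-dihydroxyvitamin D3 (50 nM or 3 nM final) for 16 h at 37 C. CCF4 beta-lactamase fluorescence was read; Hill fits gave IC50.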

[5] = biological target: Vitamin D3 receptor (Homo sapiens) (UniProt P11473); assay: qHTS assay for small molecule agonists of vitamin D receptor signaling (AID 588543; calls by dose curve;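 further: 0% = DMSO basal and 100% = reference agonist control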); settings: HEK293T VDR-UAS-bla, beta-lactamase ratio, 16 h; series mostly up to 76.8 µM
Method in brief: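 qHTS in agonist mode: compound titrations stimulate a VDR-driven β-lactamase reporter in HEK293T cells over 16 h at 37 °C. Response normalized to 50 nM 1α,25-dihydroxyvitamin D3 = 100%, DMSO = 0%; Hill fitting gives EC50 and maximal response.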

[6] = qHTS assay for small molecule agonists of retinoid X receptor alpha signaling (AID 588544; calls by dose curve;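 on activation: 0% = DMSO basal wells and 100% = reference agonist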); settings: HEK293T RXRa-UAS-bla, beta-lactamase reporter, 18 h; 530 nm emission
[7] = biological target: Retinoic acid receptor RXR-alpha (Homo sapiens) (UniProt P19793); assay: as above; settings: HEK293T RXRa-UAS-bla, beta-lactamase reporter, 18 h; series mostly up to 76.7 µM
Retinoic acid receptor RXR-alpha (Homo sapiens), sequence (P19793 whole entry, looked up): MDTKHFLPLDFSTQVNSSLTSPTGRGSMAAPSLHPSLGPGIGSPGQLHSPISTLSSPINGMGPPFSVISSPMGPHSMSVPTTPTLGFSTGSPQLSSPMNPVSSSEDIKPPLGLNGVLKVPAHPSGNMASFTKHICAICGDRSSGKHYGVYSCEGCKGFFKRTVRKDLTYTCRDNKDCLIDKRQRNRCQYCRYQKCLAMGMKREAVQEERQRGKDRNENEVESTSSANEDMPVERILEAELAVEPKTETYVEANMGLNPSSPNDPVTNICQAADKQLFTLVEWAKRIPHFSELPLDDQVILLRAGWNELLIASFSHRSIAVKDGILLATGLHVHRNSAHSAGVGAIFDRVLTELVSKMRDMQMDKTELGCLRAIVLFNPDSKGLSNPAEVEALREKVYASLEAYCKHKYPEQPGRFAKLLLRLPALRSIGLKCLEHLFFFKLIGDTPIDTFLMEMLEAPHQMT

[8] = biological target: Thyroid hormone receptor beta (Homo sapiens) (UniProt P10828); assay: qHTS assay for small molecule antagonists of thyroid hormone receptor beta signaling (AID 588547; active means well fitted inhibition curve with a large enough effect in the signal ratio, with a control signal flat, not every such curve was filed as active; the % refers to the signal ratio;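 further: cells stimulated with 0.4 nM T3 agonist during compound exposure; on the % scale 0 is the no-effect control and ±100 the full control effect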); settings: TR-UAS-bla HEK293, beta-lactamase ratio, antagonist mode, 18 h
Thyroid hormone receptor beta (Homo sapiens), sequence (P10828 whole entry, looked up): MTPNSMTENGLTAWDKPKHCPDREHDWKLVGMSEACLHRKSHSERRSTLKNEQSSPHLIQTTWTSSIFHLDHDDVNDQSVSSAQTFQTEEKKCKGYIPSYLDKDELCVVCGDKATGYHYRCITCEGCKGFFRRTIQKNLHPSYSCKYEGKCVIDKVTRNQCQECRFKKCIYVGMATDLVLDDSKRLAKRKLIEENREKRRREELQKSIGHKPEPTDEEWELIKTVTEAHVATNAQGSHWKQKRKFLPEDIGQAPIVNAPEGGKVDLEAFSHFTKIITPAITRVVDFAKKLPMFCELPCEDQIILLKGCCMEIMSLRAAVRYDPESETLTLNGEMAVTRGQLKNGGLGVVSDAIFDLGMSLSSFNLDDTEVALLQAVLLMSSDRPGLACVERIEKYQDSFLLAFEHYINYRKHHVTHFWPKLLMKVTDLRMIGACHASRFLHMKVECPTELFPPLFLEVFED
Method in brief: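 TR-UAS-bla GripTite HEK293 cells in 2% charcoal/dextran FBS medium were preincubated 4 h at 37 C, given compound (0.59 nM to 92 uM) plus 0.4 nM T3 (final) for 18 h, then CCF4 for 2 h at RT; Hill fit gave IC50.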

[9] = qHTS assay for small molecule agonists of the antioxidant response element (ARE) signaling pathway (AID 651741; active means well fitted activation curve with a large enough effect in the signal ratio; the % refers to the signal ratio; further: % of control where 0% means no effect); settings: HepG2 ARE-bla reporter, beta-lactamase FRET ratio, 16 h; series mostly up to 96 µM
Method in brief: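 ARE-bla HepG2 cells (beta-lactamase reporter under ARE control) were plated at 2,000 cells/well, preincubated 5 h at 37 C/5% CO2, then treated with DMSO-dissolved compounds for 16 h at 37 C; LiveBLAzer B/G FRET substrate added, fluorescence read after 2 h at room temperature.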

[10] = qHTS assay for small molecule activators of the p53 signaling pathway (AID 651743; active means well fitted activation curve with a large enough effect in the signal ratio, not every such curve was filed as active; the % refers to the signal ratio; further: % of control where 0% means no effect); settings: HCT-116 p53RE-bla, beta-lactamase FRET ratio, 16 h; activation: stronger effect = higher value
Method in brief: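 p53RE-bla HCT-116 cells with a stably integrated beta-lactamase reporter under p53 response elements were plated, rested 5 hours at 37 C/5% CO2, then exposed to compounds in DMSO for 16 hours at 37 C. LiveBLAzer B/G FRET substrate was read after 2 hours at room temperature.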

[11] = qHTS assay for small molecule activators of the nuclear factor-kappa B (NF-kB) signaling pathway (AID 651749; active means well fitted activation curve with a large enough effect in the signal ratio; the % refers to the signal ratio; further: % of control where 0% means no effect); settings: NF-kB-bla ME-180 cells, beta-lactamase FRET ratio, 16 h; activation: stronger effect = higher value
Method in brief: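 ME-180 cells stably carrying a beta-lactamase reporter under an NF-kB response element were exposed to compound or DMSO vehicle for 16 hr at 37C, 5% CO2. Pathway activation was read by FRET, since reporter expression disrupts FRET.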

[12] = biological target: Peroxisome proliferator-activated receptor alpha (Homo sapiens) (UniProt Q07869); assay: qHTS assay for small molecule agonists of the peroxisome proliferator-activated receptor alpha (PPARalpha) signaling pathway (AID 651778); settings: PathHunter PPARalpha complementation, chemiluminescence, 6 h; max response: stronger effect = higher value; further: potency means the concentration at half of the fitted maximal effect; on max response: % of control where 0% means no effect
Peroxisome proliferator-activated receptor alpha (Homo sapiens), sequence (Q07869 whole entry, looked up): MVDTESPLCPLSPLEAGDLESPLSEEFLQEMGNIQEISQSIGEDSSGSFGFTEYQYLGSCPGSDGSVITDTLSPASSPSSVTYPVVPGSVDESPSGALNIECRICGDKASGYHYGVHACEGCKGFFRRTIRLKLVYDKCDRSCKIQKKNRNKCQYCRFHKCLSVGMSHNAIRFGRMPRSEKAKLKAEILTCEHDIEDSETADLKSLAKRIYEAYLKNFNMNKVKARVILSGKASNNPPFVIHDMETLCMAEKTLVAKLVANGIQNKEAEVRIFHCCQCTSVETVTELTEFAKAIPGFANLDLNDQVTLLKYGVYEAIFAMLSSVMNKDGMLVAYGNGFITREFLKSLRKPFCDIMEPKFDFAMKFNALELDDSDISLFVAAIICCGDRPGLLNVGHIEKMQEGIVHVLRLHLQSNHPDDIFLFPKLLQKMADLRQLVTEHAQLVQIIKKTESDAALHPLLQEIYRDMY
Method in brief: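 Cells plated at 2,000/well and held overnight at 37 C, 5% CO2, then compound added by pin tool for 6 hr; after PathHunter detection reagent and 60 min at room temperature, chemiluminescence from enzyme complementation was read.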

[13] = qHTS assay for small molecule agonists of the antioxidant response element (ARE) signaling pathway measured by Nrf2-dependant transcriptional activity - cell viability counter screen (AID 720653; active means well fitted curve in the direction sought with a large enough effect in the repeat runs; an effect the other way counts as inactive or inconclusive; further: on the % scale 0 is the no-effect control and ±100 the full control effect); settings: ARE-bla HepG2 viability, CellTiter-Glo ATP luminescence, 16 h; max response: stronger effect = lower value
Method in brief: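 ARE-bla HepG2 cells (2,000/well) rested 5 hrs at 37C/5% CO2, then exposed to compounds in DMSO for 16 hrs. Viability was read in the same wells as intracellular ATP by luminescence, 30 min at room temperature after reagent addition.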

[14] = qHTS assay for cell viability of HEK293 cells (AID 743288); settings: ATP luminescence (CellTiter-Glo), 18 h; max response: stronger effect = lower value; further: nearly all actives have a fitted effect of over 50% in size; further: potency means the concentration at half of the fitted maximal effect
Method in brief: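 The Tox21 protocol used parental HEK293 cells treated for 18 h at 37 C with compounds delivered by pintool; ATP-coupled luminescence after 30 min at room temperature gave viability.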

[15] = qHTS assay for cell viability of the p53RE-bla HCT-116 cell line (AID 743292); settings: p53RE-bla HCT-116 viability, ATP luminescence, 16 h; series mostly up to 95 µM; further: nearly all actives have a fitted effect of over 55% in size; further: potency means the concentration at half of the fitted maximal effect
Method in brief: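 Intracellular ATP of p53RE-bla HCT-116 cells measured by luciferase luminescence following 16 h compound incubation at 37 C; DMSO-only wells served as vehicle controls.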

[16] = biological target: Nuclear receptor subfamily 1 group I member 2 (Rattus norvegicus) (UniProt Q9R1A7); assay: qHTS assay for small molecule activators of the rat pregnane X receptor (rPXR) signaling pathway (AID 651751; call rule not given here; further: 0% is about no effect); settings: rPXR reporter cells, luciferase (One-Glo), 24 h
Nuclear receptor subfamily 1 group I member 2 (Rattus norvegicus), sequence (Q9R1A7 whole entry, looked up): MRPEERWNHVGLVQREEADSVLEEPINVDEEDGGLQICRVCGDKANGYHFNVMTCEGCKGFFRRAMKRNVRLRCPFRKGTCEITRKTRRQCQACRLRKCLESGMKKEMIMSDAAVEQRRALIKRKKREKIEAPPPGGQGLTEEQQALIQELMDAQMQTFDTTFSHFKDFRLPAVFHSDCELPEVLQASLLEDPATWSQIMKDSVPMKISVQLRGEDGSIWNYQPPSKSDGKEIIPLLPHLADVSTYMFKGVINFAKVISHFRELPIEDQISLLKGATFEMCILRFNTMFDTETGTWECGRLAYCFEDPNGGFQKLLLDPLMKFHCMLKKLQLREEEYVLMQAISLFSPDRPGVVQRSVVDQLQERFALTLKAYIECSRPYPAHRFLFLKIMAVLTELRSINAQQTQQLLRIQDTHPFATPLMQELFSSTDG

[17] = qHTS assay for small molecule activators of the human pregnane X receptor (PXR) signaling pathway (AID 720659; call rule not given here; further: 0% is about no effect); settings: DPX-2 HepG2 CYP3A4-luciferase, 24 h; series mostly up to 92.3 µM
[18] = biological target: Peroxisome proliferator-activated receptor gamma (Homo sapiens) (UniProt P37231); assay: qHTS assay for small molecule antagonists of peroxisome proliferator-activated receptor gamma signaling (AID 588537; active means well fitted inhibition curve with a large enough effect in the signal ratio, with a control signal flat, not every such curve was filed as active; the % refers to the signal ratio;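 further: reporter cells co-stimulated with 50 nM rosiglitazone agonist during compound treatment; % of control where 0% means no effect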); settings: HEK293 PPARg-UAS-bla, beta-lactamase ratio, antagonist mode; series mostly up to 76.8 µM
Peroxisome proliferator-activated receptor gamma (Homo sapiens), sequence (P37231 whole entry, looked up): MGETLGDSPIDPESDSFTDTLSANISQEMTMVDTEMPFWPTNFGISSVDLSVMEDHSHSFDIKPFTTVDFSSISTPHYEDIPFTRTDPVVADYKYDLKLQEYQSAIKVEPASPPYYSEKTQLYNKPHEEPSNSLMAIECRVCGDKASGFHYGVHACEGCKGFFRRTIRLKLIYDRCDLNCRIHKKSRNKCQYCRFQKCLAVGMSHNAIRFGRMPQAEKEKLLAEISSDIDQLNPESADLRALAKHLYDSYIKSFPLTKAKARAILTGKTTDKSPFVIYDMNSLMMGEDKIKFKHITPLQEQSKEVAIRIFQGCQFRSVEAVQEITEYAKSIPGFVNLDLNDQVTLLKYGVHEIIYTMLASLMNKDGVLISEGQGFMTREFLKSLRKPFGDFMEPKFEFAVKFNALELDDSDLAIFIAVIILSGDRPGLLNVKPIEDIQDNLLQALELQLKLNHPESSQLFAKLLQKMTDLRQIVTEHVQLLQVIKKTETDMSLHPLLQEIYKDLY
Method in brief: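 PPAR-gamma-UAS-bla HEK293 cells (3000/well, 1% charcoal/dextran-stripped FBS) were preincubated 6-6.5 h at 37 C, given titrated compounds, then stimulated with 50 nM rosiglitazone for 16 h. Beta-lactamase activity was read with CCF4 dye; IC50 came from Hill fits.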

[19] = biological target: Thyroid hormone receptor beta (Homo sapiens) (UniProt P10828); assay: qHTS assay for small molecule agonists of thyroid hormone receptor beta signaling (AID 588545; calls by dose curve;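 further: 0% = DMSO only and 100% = 10 nM T3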); settings: TR-UAS-bla GripTite HEK 293, beta-lactamase ratio, agonist mode, 18 h; series mostly up to 76.7 µM
Method in brief: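 TR-UAS-bla GripTite HEK 293 cells (2500/well, medium with 2% charcoal/dextran FBS) were treated in agonist mode for 18 h at 37 C, titrated. Beta-lactamase was read by CCF4 ratio after 2 h; normalized to 10 nM T3 (100%) and DMSO, Hill-fitted for EC50 and efficacy.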

[20] = qHTS assay for small molecule antagonists of retinoid X receptor alpha signaling (AID 588546; active means well fitted inhibition curve with a large enough effect in the signal ratio, with a control signal flat, not every such curve was filed as active; the % refers to the signal ratio); settings: HEK293T RXRa-UAS-bla, beta-lactamase ratio, antagonist mode; measured here: W530 green channel, cytotoxicity proxy
Method in brief: (§1)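 Beta-lactamase reporter inhibition, read as CCF4 fluorescence ratio (ex 405, em 460/530 nm) after 2 h at RT. HEK293T UAS-bla cells, 2500/well, were stimulated with 9-cis-RA at 500 or 100 nM final alongside test compound for 18 h at 37 C.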

[21] = biological target: Retinoic acid receptor RXR-alpha (Homo sapiens) (UniProt P19793); assay: as above; settings: HEK293T RXRa-UAS-bla, beta-lactamase ratio, antagonist mode
Method in brief: as §1

[22] = qHTS assay for environmental chemicals that activate the Aryl hydrocarbon Receptor (AhR) signaling pathway (AID 651777); settings: 1A2-DRE human hepatoma cells, luciferase, 24 h; activation: stronger effect = higher value; further: % of control where 0% means no effect; nearly all actives have a fitted effect of over 15% in size
Method in brief: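 Measured luciferase activity, read 30 min after One-Glo addition at room temperature, from human hepatoma cells bearing a dioxin response element–CYP1A2 promoter reporter and exposed to compound for 24 hr at 37 C.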

[23] = qHTS assay for small molecule agonists of the antioxidant response element (ARE) signaling pathway measured by Nrf2-dependant transcriptional activity (AID 720636; active means well fitted curve in the direction sought with a large enough effect in the repeat runs; an effect the other way counts as inactive or inconclusive;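 further: HepG2 cells with an ARE-driven luciferase reporter; % of control where 0% means no effect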); settings: ARE-luc HepG2, Nrf2 luciferase reporter, 16 h; series mostly up to 92.4 µM
Method in brief: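 In HepG2 cells engineered with an Nrf2-responsive luciferase gene, ARE induction was quantified as luminescence after 16 hr compound treatment at 37 C.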

[24] = biological target: Peroxisome proliferator-activated receptor gamma (Homo sapiens) (UniProt P37231); assay: qHTS assay for small molecule agonists of peroxisome proliferator-activated receptor gamma signaling (AID 588536; active means well fitted curve in the direction sought with a large enough effect in the signal ratio, with a control signal flat, not every such curve was filed as active; the % refers to the signal ratio;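 further: 0% = DMSO basal wells and 100% = rosiglitazone at 2 µM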); settings: HEK293 PPARg-UAS-bla, beta-lactamase ratio, 16 h, percent of rosiglitazone response, DMSO as zero; series mostly up to 76.7 µM
Method in brief: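 Ratiometric blue/green fluorescence (405 nm excitation; 460 and 530 nm emission) from CCF4-loaded HEK293 reporter cells serves as signal. Exposure to test compounds lasts 16 h at 37 C in medium containing 1% charcoal/dextran-treated serum.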

CCCCCCC(O)CCCCCCCCCCC(=O)OC (centres undefined)
18.1%: max response [3]
active: Potency [12] 20 µM
-11.4%: max response [6]
inactive: activation [1] -20.2% | Potency [2] | Potency [4] | outcome [5] | Potency [7] | activity change % (negative = inhibition) [8] -2.76% | Potency [9] | activation [10] 0.349% | activation [11] -0.158% | max response [13] 9.9% | max response [14] -0.436% | Potency [15] | max response [16] -2.07% | outcome [17]

COC(=O)c1ccc(CNS(C)(=O)=O)cc1S(=O)(=O)NC(=O)Nc1nc(OC)cc(OC)n1
10.6%: max response [6]
inactive: activation [1] -4.55% | Potency [2] | Potency [18] | Potency [4] | outcome [5] | Potency [7] | Potency [19] | max response [21] 13.2% | activation [10] -5.96% | activation [11] 1.5% | activation [22] -2.23% | Potency [23] | max response [13] 12.1% | max response [14] 10.3% | max response [16] -5.5% | outcome [17]
-12.9%: max response [20]

CCNc1nc(NC(C)CC)nc(OC)n1 (centres undefined)
inactive: activation [1] -21% | Potency [2] | outcome [24] | Potency [18] | Potency [4] | outcome [5] | Potency [7] | Potency [19] | max response [21] 7.45% | Potency [9] | activation [10] -1.96% | activation [22] 2.63% | max response [12] 5.06% | max response [13] 16.1% | Potency [15] | max response [16] 1.4% | outcome [17]
-13.5%: max response [6]
-8.46%: max response [20]

CC/C(=C(\c1ccc(O)cc1)c1ccc(OCCN(C)C)cc1)c1ccccc1
active: Potency [14] 25.1 µM | Potency [15] 39.8 µM
inactive: activation [1] -2.75% | activation [22] -12.4%

Cc1ccc2c(c1)C(=O)OC2=O
-9.63%: max response [20]
-13.4%: max response [6]
33.6%: max response [3]
inactive: activation [1] -1.62% | Potency [2] | outcome [24] | Potency [18] | Potency [4] | outcome [5] | Potency [7] | max response [21] -14.4% | activity change % (negative = inhibition) [8] -5.6% | Potency [9] | activation [10] -6.05% | activation [22] 2.38% | Potency [23] | max response [13] -8.54% | max response [14] -7.63% | Potency [15] | max response [16] 0.0212% | outcome [17]

— PubChem BioAssay (NCATS)
